# Inconclusive results are not listed. Calls of active or inactive are those of the source. Calls come from the whole dose curve; as a rule, active = well fitted curve in the direction sought with a large enough effect; inconclusive = small, poorly fitted or top-dose-only effect, or another doubt; inactive = no such curve, though single readings can be large; an effect the other way counts as inactive or inconclusive.
# Target: Cytochrome P450 3A7 (Homo sapiens) (UniProt P24462)
# Test: Cytochrome P450 family 3 subfamily A member 7 (CYP3A7) small molecule antagonists: luciferase biochemical qHTS assay (AID 1963596); note: % is set by controls: 0 for no effect and ±100 for the full control effect
# Conditions: P450-Glo CYP3A7 enzyme luminescence, 1 h; series mostly up to 57.4 µM; activity change, negative = inhibition: at the top concentration
# In short: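 In this luminescent screen, enzyme and proluciferin substrate meet test compound for 10 min before NADPH regeneration solution drives a 1 h room-temperature reaction; detection reagent halts turnover and luminescence is read 20 min later.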
# Note: nearly all actives have a fitted effect of over 40% in size.
# Cytochrome P450 3A7 (Homo sapiens), sequence (P24462 whole entry, looked up): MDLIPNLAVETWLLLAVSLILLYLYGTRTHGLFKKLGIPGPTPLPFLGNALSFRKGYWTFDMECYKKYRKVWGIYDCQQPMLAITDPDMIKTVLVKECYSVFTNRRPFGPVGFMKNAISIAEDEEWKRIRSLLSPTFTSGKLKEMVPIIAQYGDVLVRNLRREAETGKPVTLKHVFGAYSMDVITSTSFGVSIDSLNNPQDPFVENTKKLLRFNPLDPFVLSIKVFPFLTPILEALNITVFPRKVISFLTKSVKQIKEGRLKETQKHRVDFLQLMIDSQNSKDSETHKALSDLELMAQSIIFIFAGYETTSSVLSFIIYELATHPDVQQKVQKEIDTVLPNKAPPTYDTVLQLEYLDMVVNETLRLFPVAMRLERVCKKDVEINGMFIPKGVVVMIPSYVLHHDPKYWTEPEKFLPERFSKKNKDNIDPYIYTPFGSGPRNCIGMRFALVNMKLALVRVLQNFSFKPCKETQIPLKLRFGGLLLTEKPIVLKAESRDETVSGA
SMILES,"activity change, negative = inhibition",Potency
C[C@H]1CN(C[C@H](Cc2ccccc2)C(=O)NCC(=O)O)CC[C@@]1(C)c1cccc(O)c1,-25.7% (inactive),
FC(F)(F)C(F)(F)C(F)(F)C(F)(F)C(F)(F)C(F)(F)C(F)(F)C(F)(F)Br,3.69% (inactive),
Cc1cccc(OCC(O)CNC(C)(C)C)c1C (stereo not drawn),0.168% (inactive),
CCOC(=O)C(O)c1ccccc1 (stereo not drawn),11.6% (inactive),
CCN1CCCC1CN (stereo not drawn),-10.5% (inactive),
CCCCCOC(=O)Nc1nc(=O)n([C@@H]2O[C@H](C)[C@@H](O)[C@H]2O)cc1F,,inactive
C=CCN1CCc2nc(N)sc2CC1,-14.6% (inactive),
CCN(CC)CCNC(=O)c1cc(Cl)c(N)cc1OC,-20.9% (inactive),
CCCCCCCCCCC(CO)CCCCCCCC (stereo not drawn),-15.3% (inactive),
CC(C)(C)c1nnc(NS(=O)(=O)c2ccccc2)s1,-11.2% (inactive),
NC(CS)C(=O)O (stereo not drawn),-1.75% (inactive),
O=C(/C=C/c1ccc(O)c(O)c1)O[C@@H]1C[C@@](OC(=O)/C=C/c2ccc(O)c(O)c2)(C(=O)O)C[C@@H](O)[C@@H]1O,-19.9% (inactive),
Cc1cc(NC(=O)C2=C(O)c3ccccc3S(=O)(=O)N2C)no1,1.33% (inactive),
Cn1cc(-c2ccc3c(c2)CCN3C(=O)Cc2cccc(C(F)(F)F)c2)c2c(N)ncnc21,-6.62% (inactive),
Clc1ccc2nsnc2c1NC1=NCCN1,-23.7% (inactive),
OCCN1C[C@H](O)[C@@H](O)[C@H](O)[C@H]1CO,15.8% (inactive),
C[C@@H]1CCNC(=O)c2cc3ccc(C(=O)Nc4nc5ccccc5n4CCCN(C)C)cc3n21,-16.4% (inactive),
NCC(=O)CCC(=O)O,3.23% (inactive),
CC1(C)[C@@H]2CC[C@@]1(C)C(=O)C2,5.21% (inactive),
CCc1cccc2c(CCO)c[nH]c12,-16.3% (inactive),

SMILES,"activity change, negative = inhibition",Potency
O=c1cc[nH]c(=O)[nH]1,6.7% (inactive),
CN(C)C1CCN(C(=O)c2ccc(NC(=O)Nc3ccc(-c4nc(N5CCOCC5)nc(N5CCOCC5)n4)cc3)cc2)CC1,-26.8% (inactive),
CCCC(O)C(CC)CO (stereo not drawn),-10.6% (inactive),
FC1(F)C(F)(F)C(F)(F)C2(F)C(F)(F)C(F)(F)C(F)(F)C(F)(F)C2(F)C1(F)F (stereo not drawn),2.91% (inactive),
CC(C)C(=O)c1c(C(C)C)nn2ccccc12,31.4% (inactive),
O=C(Cn1ccnc1[N+](=O)[O-])NCCO,3.44% (inactive),
CC(=O)Oc1c(C)c(C)c2c(c1C)CC[C@@](C)(CCC[C@H](C)CCC[C@H](C)CCCC(C)C)O2,-18.4% (inactive),
Cn1c(=O)c2c(ncn2C)n(C)c1=O,,inactive
O=C(O)Cc1csc(-c2ccc(Cl)cc2)n1,15% (inactive),
CC[C@H](C)[C@H](N)C(=O)O,15.5% (inactive),
CN1CC(=O)N/C1=N/C(=O)Nc1cccc(Cl)c1,5.23% (inactive),
N#CCC(=O)NN,16.2% (inactive),
Cc1ccc2c(n1)Oc1ccc(C(C)C(=O)OCC(=O)N(C)C)cc1C2 (stereo not drawn),-7.19% (inactive),
C/C(=N\O)[C@@H](C)NCC(C)(C)CN[C@H](C)/C(C)=N/O,-3.66% (inactive),
CCN(CC)CC(=O)Nc1c(C)cccc1C(=O)OC,12.1% (inactive),
O=P(O)(O)OCC(O)CO (stereo not drawn),-2.4% (inactive),
NC(=O)c1cn(Cc2c(F)cccc2F)nn1,24.9% (inactive),
CCCCCCCC/C=C\CCCCCCCCN,13.8% (inactive),
COc1ccc(CCC(C)=O)cc1,-1.17% (inactive),

# Test system: not listed separately
# Test: Viability qHTS for spleen associated tyrosine kinase inhibitor (SYKi) naive MV4-11 cells (AID 1963823); note: potency is the fitted concentration of half-maximal effect
# Conditions: MV4-11 AML viability, CellTiter-Glo luminescence, 72 h; series mostly up to 45 µM; viability (% of control): at the top concentration
# In short: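 Compounds were dispensed acoustically onto plates, MV4-11 cells (SYKi-naive) added at 500 per well, and plates incubated 72 hr at 37 C. CellTiter-Glo was added and luminescence measured after 10 min.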
SMILES,viability (% of control),Potency
C[C@H]1CN(C[C@H](Cc2ccccc2)C(=O)NCC(=O)O)CC[C@@]1(C)c1cccc(O)c1,40% (inactive),
FC(F)(F)C(F)(F)C(F)(F)C(F)(F)C(F)(F)C(F)(F)C(F)(F)C(F)(F)Br,71% (inactive),
Cc1cccc(OCC(O)CNC(C)(C)C)c1C (stereo not drawn),71.7% (inactive),
CCOC(=O)C(O)c1ccccc1 (stereo not drawn),96% (inactive),
CCN1CCCC1CN (stereo not drawn),116% (inactive),
CCCCCOC(=O)Nc1nc(=O)n([C@@H]2O[C@H](C)[C@@H](O)[C@H]2O)cc1F,,inactive
C=CCN1CCc2nc(N)sc2CC1,83% (inactive),
CCN(CC)CCNC(=O)c1cc(Cl)c(N)cc1OC,,inactive
CCCCCCCCCCC(CO)CCCCCCCC (stereo not drawn),71.6% (inactive),
CC(C)(C)c1nnc(NS(=O)(=O)c2ccccc2)s1,91.1% (inactive),
NC(CS)C(=O)O (stereo not drawn),76.9% (inactive),
O=C(/C=C/c1ccc(O)c(O)c1)O[C@@H]1C[C@@](OC(=O)/C=C/c2ccc(O)c(O)c2)(C(=O)O)C[C@@H](O)[C@@H]1O,79.8% (inactive),
Cc1cc(NC(=O)C2=C(O)c3ccccc3S(=O)(=O)N2C)no1,77.6% (inactive),
Cn1cc(-c2ccc3c(c2)CCN3C(=O)Cc2cccc(C(F)(F)F)c2)c2c(N)ncnc21,,731 nM (active)
Clc1ccc2nsnc2c1NC1=NCCN1,72.4% (inactive),
OCCN1C[C@H](O)[C@@H](O)[C@H](O)[C@H]1CO,,inactive
C[C@@H]1CCNC(=O)c2cc3ccc(C(=O)Nc4nc5ccccc5n4CCCN(C)C)cc3n21,,662 nM (active)
NCC(=O)CCC(=O)O,75.9% (inactive),
CC1(C)[C@@H]2CC[C@@]1(C)C(=O)C2,101% (inactive),
CCc1cccc2c(CCO)c[nH]c12,80.1% (inactive),

SMILES,viability (% of control),Potency
O=c1cc[nH]c(=O)[nH]1,108% (inactive),
CN(C)C1CCN(C(=O)c2ccc(NC(=O)Nc3ccc(-c4nc(N5CCOCC5)nc(N5CCOCC5)n4)cc3)cc2)CC1,,14.6 nM (active)
CCCC(O)C(CC)CO (stereo not drawn),84% (inactive),
FC1(F)C(F)(F)C(F)(F)C2(F)C(F)(F)C(F)(F)C(F)(F)C(F)(F)C2(F)C1(F)F (stereo not drawn),77.7% (inactive),
CC(C)C(=O)c1c(C(C)C)nn2ccccc12,93.7% (inactive),
O=C(Cn1ccnc1[N+](=O)[O-])NCCO,100% (inactive),
CC(=O)Oc1c(C)c(C)c2c(c1C)CC[C@@](C)(CCC[C@H](C)CCC[C@H](C)CCCC(C)C)O2,71.6% (inactive),
Cn1c(=O)c2c(ncn2C)n(C)c1=O,,inactive
O=C(O)Cc1csc(-c2ccc(Cl)cc2)n1,80.2% (inactive),
CC[C@H](C)[C@H](N)C(=O)O,73% (inactive),
CN1CC(=O)N/C1=N/C(=O)Nc1cccc(Cl)c1,89.4% (inactive),
N#CCC(=O)NN,116% (inactive),
Cc1ccc2c(n1)Oc1ccc(C(C)C(=O)OCC(=O)N(C)C)cc1C2 (stereo not drawn),,11900 nM (active)
C/C(=N\O)[C@@H](C)NCC(C)(C)CN[C@H](C)/C(C)=N/O,82.6% (inactive),
CCN(CC)CC(=O)Nc1c(C)cccc1C(=O)OC,75.4% (inactive),
O=P(O)(O)OCC(O)CO (stereo not drawn),75.9% (inactive),
NC(=O)c1cn(Cc2c(F)cccc2F)nn1,83.8% (inactive),
CCCCCCCC/C=C\CCCCCCCCN,90.3% (inactive),
COc1ccc(CCC(C)=O)cc1,105% (inactive),

# From PubChem BioAssay (NCATS)
